Screens deposited in PubChem BioAssay by National Center for Advancing Translational Sciences (NCATS).
In the library only some 15% were active in any assay of this set; here they are far more common.
HCMV inh: qHTS Assay for inhibitors of the human cytomegalovirus (HCMV); hit rate 4.5% among 410,000; AID 1259415, 2018; HFF cells, HCMV-luciferase reporter, 72 h; hits give low values; activity change, negative = inhibition, % at 57.5 µM; in the data active = activity change below about -60%; inconclusive = no clear call, values can overlap the other calls; inactive = above about -39%
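Inhibition of viral replication was scored as loss of reporter luminescence in HFFs infected with HCMV-luciferase (MOI 1 PFU/cell) for 72 h; compounds tested at 2 doses, normalized to buffer and Salinomycin controls.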
Sm TGR block: qHTS Assay for the Inhibitors of Schistosoma Mansoni Peroxiredoxins; hit rate 3% among 360,000; Potency, µM (doses to about 114 µM), actives largely listed as inhibitors; AID 485364, 2010; purified TGR, DTNB reduction, TNB absorbance 405 nm; also: nearly all actives have a fitted effect of over 60% in size
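First, TGR (20 nM dispensed) and NADPH were mixed with compound. Second, a 15 min room-temperature incubation followed. Third, further NADPH and then DTNB were added to start the reaction. Finally, TNB absorbance was monitored kinetically.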
Pf growth 96h: Primary qHTS for delayed death inhibitors of the malarial parasite plastid, 96 hour incubation; P. falciparum luciferase reporter growth, 96 h; hit rate 6.9% among 320,000; Potency, µM (series often up to 28.7 µM), actives largely listed as inhibitors
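P. falciparum expressing integrated firefly luciferase grown in erythrocytes (2% hematocrit, 0.05% parasitemia final) with compounds for 96 hours at 37 C, 5% CO2. Growth inhibition read as loss of luminescence after adding luciferase detection reagent.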
Pf growth 48h: Primary qHTS for delayed death inhibitors of the malarial parasite plastid, 48 hour incubation; P. falciparum luciferase growth in erythrocytes, 48 h; Potency, µM (titrated, usually from 28.7 µM), hits mostly inhibitors; AID 504832, 2011; hit rate 5.9% among 310,000
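Here the parasites carry a stable luciferase gene and grow inside erythrocytes in Albumax-based RPMI medium with compound for one erythrocytic cycle. Activity is scored as loss of luminescent signal.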
HCV inh: qHTS Assay for Inhibitors of Hepatitis C Virus (HCV). AID 651820, 2012. Huh7.5.1 HCVcc-Cre infection, luciferase reporter, 44 h. hit rate 3.4% among 340,000. Potency, µM (doses to about 41.8 µM), hits mostly inhibitors
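Antiviral activity was scored by luciferase reporter output from cells infected with HCVcc-Cre (~0.5 moi) in presence of compound, 44 h infection period, cells seeded 1,000/well 4 h prior.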
SARS PLP yeast: qHTS of Yeast-based Assay for SARS-CoV PLP | S. cerevisiae expressing SARS-CoV PLpro, growth rescue | Potency, µM (highest dose often 32.9 µM), hits mostly activators | hit rate 0.19% among 330,000 | AID 485353, 2010; calls by dose curve; also: nearly all actives have a fitted effect of over 55% in size
Numbers stand for hits; - = inactive; ? = inconclusive; . = no result shown. Unless noted, calls follow the shape of the dose curve; as a rule, active = well fitted curve in the direction sought with a large enough effect; inconclusive = small, poorly fitted or top-dose-only effect, or another doubt; inactive = no such curve, though single readings can be large; an effect the other way counts as inactive or inconclusive.

SMILES	HCMV inh	Sm TGR block	Pf growth 96h	Pf growth 48h	HCV inh	SARS PLP yeast
COc1ccc(N2C(=O)NC(=O)/C(=C/c3cccc(OC(=O)c4cccs4)c3)C2=O)cc1Cl	-	14µM	-	-	-	-
COc1ccc(C(=O)C2CCCN(C(=O)COc3ccc(C(C)=O)cc3)C2)cc1F (stereo not given)	-	.	12µM	-	-	-
CN1CCN(C(=O)c2cc3cc(F)ccc3[nH]2)CC1	-	-	-	14.7µM	-	-
CN(C)C(=O)CNC(=O)CN1C(=O)NC2(CCCc3sccc32)C1=O (stereo not given)	-	-	-	-	-	-
COc1ccc(CNC(=S)NCc2ccc(OC)cc2)cc1	?	.	-	-	-	-
CC(=O)c1ccc(Oc2ccc(C(C)=O)cc2)cc1	-	-	?	-	-	-
O=C(c1cc2sccc2n1Cc1ccc(F)cc1)N1CCCc2ccccc21	-	-	?	9.3µM	?	-
COCCn1c(C)cc(C2=NNC(=NC(C)(C)C)SC2)c1C	-	-	?	12µM	-	-
Cc1ccc(S(=O)(=O)Nc2cc(Cl)c3oc4c(c3c2)CCCC4)cc1	-	-	.	.	.	.
CC(Nc1ccccc1N1CCCCC1)C(=O)N1CCc2ccccc21 (stereo not given)	-70	-	?	?	-	-
O=C(Nc1cccc(C(=O)OCc2cc(=O)n3c4c(sc3n2)CCCC4)c1)c1cccc(F)c1	-74.3	-	.	.	.	.
COc1ccc2nc(N/C(N)=N/C(=S)Nc3cccc(C)c3)nc(C)c2c1	-	-	-	?	?	?
CCOc1ccccc1C(=O)NC1CCN(Cc2ccccc2)CC1	-	-	?	?	-	-
Cc1oc(-c2ccccc2F)nc1CS(=O)CC(=O)NC1CCCC1 (stereo not given)	-	14µM	-	-	-	-
CCCNC(=O)C1CCC(CNS(=O)(=O)c2ccc3c(c2)CC(C)N3C(C)=O)CC1 (stereo not given)	-	-	-	-	-	-
Cc1cc(N2CCN(C(C(=O)NC3CCCC3)c3ccc(F)cc3)CC2)c2ccccc2n1 (stereo not given)	-	.	.	.	.	.
CC(=O)NC(Nc1c(C)n(C)n(-c2ccccc2)c1=O)C(Cl)(Cl)Cl (stereo not given)	-	39.8µM	?	-	-	-
O=C(NS(=O)(=O)Nc1ccccc1)C1=C(N2CCCC2)COC1=O	-	.	.	.	-	-
COc1ccc(-c2cc(C(F)(F)F)n3nc(C(=O)Nc4ccc(Cl)cc4C(F)(F)F)cc3n2)cc1OC	-	-	.	.	.	.
Cc1ccc2nc(C3CCCCC3)c(Cc3ccccc3)n2c1	-	.	.	.	.	.
Cn1c(-c2cccc([N+](=O)[O-])c2)cnc1NCc1cccc(F)c1	-	-	4.7µM	-	-	-
COc1ccc(CN2C(=O)C(n3ccc4ccccc43)c3cc(OC(F)(F)F)ccc32)cc1 (stereo not given)	-91	.	.	.	.	.
c1cncc(-c2nc(-c3ccco3)cs2)c1	-	7.9µM	.	-	-	-
O=C(Nc1ccc(F)cc1)C(c1ccccc1OC(F)(F)F)N1CCN(c2cccc(C(F)(F)F)n2)CC1 (stereo not given)	-	.	.	.	.	.
COc1cc(-c2[nH]ncc2CN2CCN(c3cccc(C)n3)CC2)cc(OC)c1OC	-	-	4.1µM	9.3µM	11µM	-
Cc1ccc(S(=O)(=O)N2CCCC2CNC(=O)c2ccc(F)c(F)c2)cc1 (stereo not given)	-	-	?	10µM	?	-
Cc1oc(-c2ccc(C(=O)N(C)Cc3ccccc3)cc2)nc1CN1CCc2ccccc21	?	-	.	.	.	.
COc1ccc(NC(=O)C[C@H]2C(=O)N(Cc3ccccc3)C[C@@H]2C)cc1	-	.	.	.	.	.
CC1=CCC2C(=O)N(c3ccc(C)c(Br)c3)C(=O)C2C1 (stereo not given)	-	-	?	-	-	?
